EBV LMP1 NFkB – EBV LMP1-driven NF-kappaB luciferase reporter inhibitors, primary screen, cell-based, luminescence, single point. LMP1-induced NF-kappaB luciferase reporter cells. inhibition, % at 12.5 µM. 350,000 tested, 0.69% active. AID 504558, 2011; in the data active = inhibition above about 41%;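 note: 0% = neutral control wells and 100% = reference inhibitor control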
Shn3 inh set2 – reduction of Shn3 3'UTR firefly luciferase signal, primary screen, Schnurri-3 inhibitor project, cell-based, Clone20 osteoblasts, set 2; Clone20 osteoblast Shn3 3'UTR firefly luciferase, 24 h; inhibition, % at 12.5 µM; 360,000 tested, 0.52% active;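 active = mean inhibition of at least 75% with every replicate also reaching 75%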;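 note: 0% = median of neutral control wells and 100% = pilot-screen positive control compound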
Gli-Sufu antag – Gli-Sufu pathway antagonists, primary screen, luciferase luminescence, Sufu-KO-LIGHT cells, uHTS | 340,000 tested, 0.74% active | Sufu-KO-LIGHT fibroblasts, Gli luciferase reporter luminescence | inhibition, % at 5 µM | AID 588413, 2011;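 active = inhibition above about 55%, limit read from the data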;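 note: 0% = DMSO-treated cells and 100% = wells with medium but no cells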
MITF TRPM1 inh – inhibitors of MITF-dependent TRPM1 promoter reporter, primary screen, cell-based, SK-MEL-5, single point, luciferase; AID 488899, 2010; inhibition, % at 12.5 µM; SK-MEL-5 TRPM1 promoter luciferase, 24 h; 330,000 tested, 0.83% active;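 active = mean inhibition across replicates of 60% or more, whatever share of single replicates reaches that level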
697 NFkB inh – inhibitors of PMA/ionomycin-induced NF-kB reporter, 697 cells, primary screen, B-cell NF-kB inhibitor project, cell-based, luminescence, uHTS; inhibition, % at 4 µM; 697 B-cell NF-kB luciferase reporter, 16 h; 330,000 tested, 0.33% active; in the data active = inhibition above about 35%
Jurkat NFkB inh – inhibitors of induced NF-kB luciferase reporter, primary screen, TCR NF-kB activation inhibitor project, cell-based, luminescence, uHTS | Jurkat, PMA/ionomycin-induced NF-kB luciferase reporter | inhibition, % at 4 µM | 330,000 tested, 0.53% active | AID 435003, 2010; in the data active = inhibition above about 50%
Numbers without * were called inactive; ? = inconclusive; nt = no result shown; ! = a repeat was not active. An excerpt weighted towards active compounds, which were near 2.3% of everything screened.

SMILES | EBV LMP1 NFkB | Shn3 inh set2 | Gli-Sufu antag | MITF TRPM1 inh | 697 NFkB inh | Jurkat NFkB inh
COc1ccc(/C=N\NC(=O)CC(=O)Nc2cccc(Cl)c2)cc1OC | -1.6 | -9.1 | 24.6 | -0.6 | 13.3 | -8.9
O=C(Cn1ncc(Cl)c(Cl)c1=O)N1CCOCC1 | 6.0 | 9.5 | 3.2 | 97.5* | -12.0 | 10.3
CCOC(=O)N1CCN(C(=O)c2ccc(Cn3c(=S)[nH]c4ccc(Br)cc4c3=O)cc2)CC1 | 50.8* | ? | nt | 71.1* | 30.2 | 36.8
Cc1ccc(C)c(C(=O)CSc2nnnn2C(C)C)c1 | 4.8 | 0.6 | -19.0 | -28.4 | -10.8 | -12.8
CCN1CCN(c2cc(N3CCN(C(=O)c4ccco4)CC3)c3c4c(onc24)-c2ccccc2C3=O)CC1 | -7.4 | 8.8 | 4.6 | 88.8* | -2.3 | -25.2
Nc1cccc(C#Cc2ccc3c(c2)C(=O)/C(=C/c2ccsc2)O3)c1 | -19.3 | 6.7 | 1.8 | -44.4 | -14.8 | 22.1
O=[N+]([O-])c1c(Nc2ccc(O)cc2)cc(Cl)c2nonc12 | 13.4 | 94.8* | 5.1 | 95.8* | 12.0 | 27.1
C[C@H]1C[C@H]2[C@@H]3CCC4=CC(=O)C=C[C@]4(C)[C@@]3(F)[C@@H](O)C[C@]2(C)[C@@]1(O)C(=O)CO | 45.5* | 72.4 | 5.8 | -22.4 | 16.1 | 11.4
O=C(CN1CCCC1)NN=C(c1ccccc1)c1ccccc1 | 4.8 | 5.8 | 7.4 | 4.6 | 4.5 | -4.1
CCCC(=O)OCCNc1cc(Sc2nc3ccccc3[nH]2)c2nonc2c1[N+](=O)[O-] | 11.5 | 93.0* | -15.0 | -4.6 | 25.2 | -2.3
CC[C@H](C)/C=C/C1=CC2=C(Cl)C(=O)[C@@]3(C)OC(=O)C(C(=O)[C@H](C)[C@@H](C)O)=C3C2=CO1 | 2.2 | 1.5 | 6.3 | 5.3 | 8.0 | 7.0
CN(C)CCC(c1ccccc1)c1ccccn1 (configuration not stated) | 56.4*! | -5.0 | 9.2 | -11.0 | -4.0 | 3.1
Cc1noc(/C=C/N(C)C)c1S(=O)(=O)N1CCCC(C(=O)N2CCCCC2)C1 (configuration not stated) | 7.1 | 16.0 | 10.9 | nt | -5.2 | -7.0
COC(=O)c1[nH]c2cc(OC)ccc2c1NC(=O)CN1CCC(C(N)=O)CC1 | 2.2 | 6.5 | 8.1 | 8.7 | 4.5 | 1.1
CC(=O)NC(c1cc(Cl)c2cccnc2c1O)C(C)C (configuration not stated) | 22.6 | 85.7* | 21.9 | 29.3 | 1.9 | 17.5
O=C1C(=C2SCCCS2)CC/C1=C\c1ccc(F)cc1 | 77.4* | 22.8 | 0.5 | 58.8 | -146.0 | 3.0
C[C@@H]1C[C@H]2[C@@H]3CCC4=CC(=O)C=C[C@]4(C)[C@@]3(F)[C@@H](O)C[C@]2(C)[C@@]1(O)C(=O)COP(=O)(O)O | 6.3 | 1.3 | 24.6 | -15.9 | 7.2 | 15.0
O=C(O)c1ccccc1CSc1nnnn1-c1ccccc1 | -0.3 | -4.5 | -0.8 | 5.1 | 15.3 | 1.0
O=C(Nc1cccc(F)c1)C1CCN(C(=O)N2CCOc3ccccc32)CC1 | 84.2* | -20.8 | 20.9 | -6.7 | -0.6 | 0.4
Cc1nnc(Sc2cc(C(=O)NC3CC3)c3ccccc3n2)s1 | 2.1 | 7.5 | 19.9 | 32.2 | 6.6 | 9.7
CC(C)(C)/C(O)=C(/C#N)c1nc2ccccc2[nH]1 | -1.1 | 15.4 | 2.4 | 8.8 | -9.4 | -7.5
COc1ccc(C)cc1Nc1n[n+](-c2ccccc2)c(-c2c(OC)ccc3ccccc23)s1 | 44.2* | 74.0 | 33.0 | 66.4* | -8.8 | 15.8
Cc1cccc(NC(=O)C2CCC(CNC(=O)[C@@H]3Cc4ccccc4CN3)CC2)c1 (some centres not stated) | -4.4 | 3.9 | -19.6 | 1.2 | -12.3 | 18.3
Cc1ccc(Nc2c(-c3ccccn3)nc3cc(C)ccn23)cc1 | ? | 94.9* | 31.0 | 64.1* | -4.8 | 8.8
O=[N+]([O-])c1ccc(/C=N/Nc2cc(Cl)nc(-c3ccccc3)n2)cc1 | 84.8* | 4.7 | 7.5 | 13.7 | 2.0 | 2.7
Cc1ccc(C(=O)Nc2ccc3c(c2)OCCO3)c(C)c1 | 58.2* | 56.6 | -67.8 | 66.3* | -160.1 | -19.8
CCOc1ccc(/C=N/NC(=O)c2[nH]c3ccc(C)cc3c2C)cc1 | -0.3 | 0.1 | 31.3 | -0.8 | -3.5 | -3.2
COC(=O)c1ccc(CN2C(=O)c3ccccc3S2(=O)=O)cc1 | 3.9 | 2.0 | 0.4 | -14.1 | 19.8 | 3.5
C/C(=N\NC(=O)c1cc2ccccc2cc1O)c1ccccn1 | ? | 97.3* | 89.7* | 73.9* | -183.2 | -6.7
CCNC(=O)CC1C(=O)N(CC)C(=S)N1NC(=O)c1cccnc1 (configuration not stated) | 73.6* | 2.9 | 17.5 | -6.3 | 19.1 | 9.7
